Settings in all cases: modulator concentration 10 µM
The subject of test [1] is RAW-Dual (murine macrophage reporter line). Kind of test: NF-kB reporter (SEAP) activity fold change vs agonist alone; higher = enhanced NF-kB activity. In short, it runs like this:
(§1)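 RAW-Dual murine macrophage reporter cells were plated at 50 000 per well in 384-well plates, pin-transferred compound to 10 μM final, and pre-incubated for 1 hour at 37 °C before a PRR agonist was added and the cells incubated overnight. NF-κB activity was read from supernatant SEAP with QUANTI-Blue at 620 nm absorbance, and IRF activity from Lucia luciferase with QUANTI-Luc by luminescence. Each signal was expressed as fold change by dividing by the mean agonist-only control on the same plate. Two replicate plates were averaged, with errors obtained by propagation.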

The test system is the same in test [2]. Kind of test: IRF reporter (Lucia luciferase) activity fold change vs agonist alone; higher = enhanced IRF activity. In short, it runs like this: as §1
Test [3] shares this test system. Briefly: viability score (confluency relative to resting cells, overnight) (fraction); higher = more viable, active = viable (0.7 or more). In short, it runs like this:
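RAW-Dual macrophages in 384-well plates were exposed overnight to compound at 10 μM final. Confluency was imaged with IncuCyte, and two confluency masks were generated with IncuCyte software over all imaged wells. The viability score is confluency expressed relative to resting cells. Compounds were called viable if both masks exceeded 70% of resting cells.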

[4] abbreviates: agonist: CpG ODN 1826 0.5 ug/mL.

± gives the standard deviation.

This is an account of results in the supplement of paper PMC10646978.

As for `COc1ccc(OC)c(-c2csc(NC(=O)C3CC3)n2)c1`, the NF-kB reporter in test [1] (setting [4]) worked out at 1.11 ± 0.068; in test [1] (agonist: LPS 0.1 ug/mL), 0.972 ± 0.08; in test [1] (agonist: MPLA […]) it was 1 ± 0.034. Besides, the values for the IRF reporter in test [2] (agonist: 3'3'-cGAMP 10 ug/mL), in test [2] (agonist: LPS 0.1 ug/mL) and in test [2] (agonist: MPLA […]) were 0.935 ± 0.043, 1.01 ± 0.061 and 1.13 ± 0.12, respectively. In addition, in test [3], the viability score was 0.994 (active).
For `COc1cc2nc(N3CCN(C(=O)C4CCCO4)CC3)nc(N)c2cc1OC.Cl` (stereo unspecified), the NF-kB reporter in test [1] (setting [4]) stood at 0.503 ± 0.069; in test [1] (agonist: LPS 0.1 ug/mL), 0.98 ± 0.24; in test [1] (agonist: MPLA […]), 0.904 ± 0.054. In addition, the IRF reporter in test [2] (agonist: 3'3'-cGAMP 10 ug/mL) was 0.913 ± 0.055; in test [2] (agonist: LPS 0.1 ug/mL) it was 1.34 ± 0.31; in test [2] (agonist: MPLA […]), 1.07 ± 0.14. Also, in test [3], the viability score was 0.988 (active).
Regarding `COc1ccc(OC2CCN(C(=O)C3CCOC3)C2)nn1` (stereo unspecified), the NF-kB reporter in test [1] (setting [4]) is 0.955 ± 0.12; in test [1] (agonist: LPS 0.1 ug/mL), 1.04 ± 0.1; in test [1] (agonist: MPLA […]) it was 0.949 ± 0.11. The IRF reporter in test [2] (agonist: 3'3'-cGAMP 10 ug/mL) worked out at 1 ± 0.083; in test [2] (agonist: LPS 0.1 ug/mL), 1.12 ± 0.072; in test [2] (agonist: MPLA […]) it was 1.23 ± 0.14. Besides, the viability score in test [3] is 0.999 (active).
Take `Cc1cccc(NC(=O)Cc2c(C)nc(SCc3ccccc3F)[nH]c2=O)c1C`: the figures for the NF-kB reporter in test [1] (setting [4]), in test [1] (agonist: LPS 0.1 ug/mL) and in test [1] (agonist: MPLA […]) were 0.996 ± 0.059, 1.13 ± 0.088 and 1.03 ± 0.081, respectively. Also, the IRF reporter came to 0.938 ± 0.043 in test [2] (agonist: 3'3'-cGAMP 10 ug/mL), 0.97 ± 0.081 in test [2] (agonist: LPS 0.1 ug/mL) and 0.937 ± 0.21 in test [2] (agonist: MPLA […]). For the same molecule, the viability score in test [3] is 0.997 (active).
On to `O=C(Cc1ccccc1)NC(NC(=S)Nc1ccc(O)cc1)C(Cl)(Cl)Cl` (stereo unspecified), for which the figures for the NF-kB reporter in test [1] (setting [4]), in test [1] (agonist: LPS 0.1 ug/mL) and in test [1] (agonist: MPLA […]) were 0.88 ± 0.075, 0.818 ± 0.098 and 1.06 ± 0.1, respectively. In addition, the IRF reporter in test [2] (agonist: 3'3'-cGAMP 10 ug/mL) stood at 0.935 ± 0.032; in test [2] (agonist: LPS 0.1 ug/mL), 1.29 ± 0.24; in test [2] (agonist: MPLA […]), 1.57 ± 0.33. Also, the viability score in test [3] is 1.02 (active).
Turning to `CC(=O)N1CCN(c2ccc(OC[C@H]3CO[C@](Cn4ccnc4)(c4ccc(Cl)cc4Cl)O3)cc2)CC1`, the values for the NF-kB reporter in test [1] (setting [4]), in test [1] (agonist: LPS 0.1 ug/mL) and in test [1] (agonist: MPLA […]) were 0.723 ± 0.072, 1.06 ± 0.071 and 1.03 ± 0.025, respectively. Further, the IRF reporter stood at 0.925 ± 0.094 in test [2] (agonist: 3'3'-cGAMP 10 ug/mL), 1.07 ± 0.15 in test [2] (agonist: LPS 0.1 ug/mL) and 1.07 ± 0.27 in test [2] (agonist: MPLA […]). The viability score in test [3] is 1 (active).
Take `Cc1ccc(NC(=O)CSc2nc3ccccc3[nH]2)cc1.Cl`: the NF-kB reporter was 1.28 ± 0.37 in test [1] (setting [4]), 1.15 ± 0.1 in test [1] (agonist: LPS 0.1 ug/mL) and 1.02 ± 0.068 in test [1] (agonist: MPLA […]). Moreover, the IRF reporter in test [2] (agonist: 3'3'-cGAMP 10 ug/mL) was determined as 0.764 ± 0.036; in test [2] (agonist: LPS 0.1 ug/mL), 1.19 ± 0.13; in test [2] (agonist: MPLA […]), 1.42 ± 0.16. In addition, the viability score in test [3] is 0.388 (inactive).
Take `O=c1cc2c(nn1CC1CCN(CC3(O)CCOCC3)CC1)CCCC2`: the NF-kB reporter in test [1] (setting [4]) was 1.08 ± 0.1; in test [1] (agonist: LPS 0.1 ug/mL), 0.988 ± 0.099; in test [1] (agonist: MPLA […]), 0.918 ± 0.066. Besides, the figures for the IRF reporter in test [2] (agonist: 3'3'-cGAMP 10 ug/mL), in test [2] (agonist: LPS 0.1 ug/mL) and in test [2] (agonist: MPLA […]) were 1.08 ± 0.063, 1.21 ± 0.075 and 1.04 ± 0.17, respectively. Besides, the viability score in test [3] was 1.01 (active).
Regarding `COc1ccc(CNC2CCCc3ccccc32)cc1OC` (stereo unspecified), the NF-kB reporter in test [1] (setting [4]) is 0.648 ± 0.24; in test [1] (agonist: LPS 0.1 ug/mL), 1.1 ± 0.09; in test [1] (agonist: MPLA […]), 0.981 ± 0.11. Moreover, the IRF reporter was found to be 0.713 ± 0.026 in test [2] (agonist: 3'3'-cGAMP 10 ug/mL), 1.12 ± 0.14 in test [2] (agonist: LPS 0.1 ug/mL) and 1.5 ± 0.29 in test [2] (agonist: MPLA […]). The viability score in test [3] was 0.508 (inactive).
For `CCOC(=O)C(=NNc1ccccc1[N+](=O)[O-])C(=O)CSc1ccc(C)cc1`, the NF-kB reporter came to 0.697 ± 0.046 in test [1] (setting [4]), 0.789 ± 0.049 in test [1] (agonist: LPS 0.1 ug/mL) and 0.919 ± 0.056 in test [1] (agonist: MPLA […]). Besides, the IRF reporter in test [2] (agonist: 3'3'-cGAMP 10 ug/mL) is 0.154 ± 0.0098; in test [2] (agonist: LPS 0.1 ug/mL), 1.14 ± 0.083; in test [2] (agonist: MPLA […]), 1.14 ± 0.12. Besides, in test [3], the viability score was 1 (active).
As for `COCC(=O)Nc1c(C(=O)Nc2ccc(OC(F)(F)F)cc2)oc2ccccc12`, the NF-kB reporter turned out to be 1.26 ± 0.1 in test [1] (setting [4]), 1.24 ± 0.098 in test [1] (agonist: LPS 0.1 ug/mL) and 1.22 ± 0.11 in test [1] (agonist: MPLA […]). In addition, the IRF reporter in test [2] (agonist: 3'3'-cGAMP 10 ug/mL) was determined as 1.58 ± 0.085; in test [2] (agonist: LPS 0.1 ug/mL) it was 1.84 ± 0.17; in test [2] (agonist: MPLA […]), 1.85 ± 0.38. Also, the viability score in test [3] is 0.922 (active).
`COC(=O)CNC(c1ccccc1)c1cc(Br)ccc1NC(=O)c1ccccc1Cl` (stereo unspecified): the NF-kB reporter was determined as 0.675 ± 0.059 in test [1] (setting [4]), 1.08 ± 0.092 in test [1] (agonist: LPS 0.1 ug/mL) and 0.963 ± 0.091 in test [1] (agonist: MPLA […]). Moreover, the figures for the IRF reporter in test [2] (agonist: 3'3'-cGAMP 10 ug/mL), in test [2] (agonist: LPS 0.1 ug/mL) and in test [2] (agonist: MPLA […]) were 1 ± 0.037, 1.78 ± 0.17 and 1.59 ± 0.16, respectively. Further, in test [3], the viability score was 1.01 (active).
Consider `CN(C(=NS(=O)(=O)c1ccccc1)c1ccccc1)c1ccc(O)cc1`, for which the NF-kB reporter in test [1] (setting [4]) was 1.05 ± 0.19; in test [1] (agonist: LPS 0.1 ug/mL) it was 1.39 ± 0.11; in test [1] (agonist: MPLA […]), 1.16 ± 0.096. Further, the results for the IRF reporter in test [2] (agonist: 3'3'-cGAMP 10 ug/mL), in test [2] (agonist: LPS 0.1 ug/mL) and in test [2] (agonist: MPLA […]) were 0.968 ± 0.063, 1.2 ± 0.26 and 1.24 ± 0.2, respectively. Further, the viability score in test [3] was 1.01 (active).
